Methyltransferases = Primary Screen for Target Class Profiling of Small Molecule Inhibitors of Methyltransferases | purified enzyme, MTase-Glo SAH luminescence; stronger effect = lower value | calls only at 40 µM | 25,000 compounds, 3.9% hits; call rule not given here
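Each enzyme was reacted with SAM and its substrate, with compounds tested once at 40 uM; SAH formed was read by MTase-Glo luminescence.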
Starred values were filed as active, the others as inactive. The entries come from a sample that favours hits as a whole. % is scaled to controls: 0 for no effect and ±100 for the full control effect.

For Cc1ccsc1CCNC(=O)Cn1c(=O)oc2cc(S(=O)(=O)NCc3ccccc3)ccc21 the results were Methyltransferases inactive.
`Cc1ccc(NC(=O)CSc2nnc3n(CCCOC(C)C)c(=O)c4ccccc4n23)c(Cl)c1` gave Methyltransferases inactive.
Screening O=C(O)c1cccc(CC2CCN(C(=O)CCC(F)(F)F)C2)c1 (stereo not drawn) returned Methyltransferases inactive.
For COc1ccc(N(C)c2nc(C)nc3ccccc23)cc1 the results were Methyltransferases inactive.
Screening Cc1ccc(CN2C(=O)c3cnn(-c4ccccc4)c3-n3cccc3C2C(=O)NC2CCCCCC2)cc1 (stereo not drawn) returned Methyltransferases inactive.
`O=S(=O)(c1ccc(Cl)cc1)c1nnn2c1nc(NCCc1ccccc1)c1ccccc12` gave Methyltransferases inactive.
For CC1(C)CC[C@]2(C(=O)O[C@@H]3O[C@H](CO)[C@@H](O)[C@H](O)[C@H]3O)CC[C@]3(C)C(=CCC4[C@@]5(C)C[C@H](O)[C@H](O[C@@H]6OC[C@@H](O)[C@H](O)[C@H]6O)[C@@](C)(CO)C5CC[C@]43C)C2C1 (stereo partly drawn) the results were Methyltransferases inactive.
CC1(C(=O)NC2CCCCC2)Cn2c(cc3occc32)C(=O)N1Cc1ccco1 (stereo not drawn) was read as Methyltransferases inactive.
CCCn1c(=O)c2ccc(C(=O)NC3CCCCC3)cc2n2c(=O)n(CC(=O)NCc3ccccc3)nc12 was read as Methyltransferases inactive.
Screening O=[N+]([O-])c1ccc(-[n+]2nc(-c3ccccc3)nn2-c2ccc(I)cc2)cc1 returned Methyltransferases active.
`O=C1NC2(CCN(C(=O)c3cccnc3)C2)Oc2ccccc21` (stereo not drawn) gave Methyltransferases inactive.
CC(C)CNC(=O)c1ccc2c(=O)n(C(C)C)c3nn(Cc4ccc(Cl)cc4)c(=O)n3c2c1 was read as Methyltransferases inactive.
`CC1CC(O)C2(OC1=O)OC1C(O)C3C4CCC5CC(OC6OC(CO)C(O)C(O)C6OC6OC(C)C(O)C(O)C6O)CCC5(C)C4CCC3(C)C1C2C` (stereo not drawn) gave Methyltransferases inactive.
Screening O=C(C(Cc1ccccc1)NS(=O)(=O)c1cccc2nsnc12)N1CCN(c2ccccn2)CC1 (stereo not drawn) returned Methyltransferases inactive.
`NC(N)=NC(=O)c1cnn(-c2cccc3ncccc23)c1C1CC1` gave Methyltransferases active.
O=C(NCC1CCOCC1)c1ccoc1 was read as Methyltransferases inactive.
For CC(Oc1cc(-n2cnc3ccc(CN4CCN(C)CC4)cc32)sc1C(N)=O)c1ccccc1C(F)(F)F (stereo not drawn) the results were Methyltransferases active.
Screening COc1ccc(C(=O)N2CC(N(C3CCOCC3)S(C)(=O)=O)C2)cn1 returned Methyltransferases inactive.
O=C(Cn1nc2nc(Nc3ccc(F)cc3)ccn2c1=O)Nc1ccc(F)cc1 was read as Methyltransferases inactive.
Screening C=Cc1cc2oc(-c3ccc(O)c(F)c3)nc2cc1O returned Methyltransferases active.
`O=C(Nc1ccc([C@@H](O)[C@H]2COCC(=O)N2Cc2ccccc2F)cc1)c1ccc2c(c1)OCO2` gave Methyltransferases inactive.
Screening O=C(CCn1ccc2cc(S(=O)(=O)N3CCCCC3)ccc21)N1CCN(c2ccc(F)cc2)CC1 returned Methyltransferases inactive.
Screening CC/C(=C(\c1ccccc1)c1ccc(OCCN(C)C)cc1)c1ccccc1 returned Methyltransferases inactive.
O=C(NCCCCCCNC(=O)c1cccnc1)c1cccnc1 was read as Methyltransferases inactive.
Screening CC1=C(C(=O)OCc2ccccc2)C(c2ccc(-c3ccccc3)cc2)NC(=O)N1CCCCCC(=O)O (stereo not drawn) returned Methyltransferases active.
`CC(=O)Nc1c2n(c3ccc(F)cc13)CC(C)(C(=O)NC1CCCC1)N(c1cccc(C)c1C)C2=O` (stereo not drawn) gave Methyltransferases inactive.
CC1(C)C2CCC1(C)C(OC(=O)C(O)(CC(=O)O)CC(=O)O)C2 (stereo not drawn) was read as Methyltransferases active.
`CCCn1c(=O)c2ccccc2n2c(SCC(=O)N3CCN(c4ccc(F)cc4)CC3)nnc12` gave Methyltransferases inactive.
OCC(CO[C@@H]1O[C@H](CO)[C@@H](O)[C@H](O)[C@H]1O)c1ccc2c(c1)OCO2 (stereo partly drawn) was read as Methyltransferases inactive.
COC(=O)C1=CO[C@@H](O[C@@H]2O[C@H](CO[C@@H]3O[C@H](COC(=O)/C=C/c4cc(OC)c(O)c(OC)c4)[C@@H](O)[C@H](O)[C@H]3O)[C@@H](O)[C@H](O)[C@H]2O)[C@@H]2C(CO)=CC[C@H]12 was read as Methyltransferases active.
Screening O=C(c1nccc2ccccc12)N1CCC2(CC1)CC(O)CCO2 (stereo not drawn) returned Methyltransferases inactive.
CCCn1c(=O)c2ccc(C(=O)NC(C)C)cc2n2c(SCC(=O)c3cc(C)ccc3C)nnc12 was read as Methyltransferases inactive.
`Cc1cc(S(=O)(=O)N2CCN(C3CCN(Cc4ccccn4)C3=O)CC2)ccc1Cl` (stereo not drawn) gave Methyltransferases inactive.
Screening C=CC(=O)N1CCN(C(=O)CNc2cc(-c3ccccc3Cl)c(Cl)cc2OC)CC1 returned Methyltransferases inactive.
`CNc1cc2c(Nc3cccc(Br)c3)ncnc2cn1` gave Methyltransferases active.

Compound activity deposited in PubChem by National Center for Advancing Translational Sciences (NCATS).
